# In PubChem BioAssay AID1508600 (Functional Genomics Laboratory (NCATS/FGL), 2020):
# In all, about 53,000 sequences went through this assay and about 3,700 (7%) were called active.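 Rule for the calls: active = gene knockdowns whose robust z-score for IL-1 alpha signal is at least 2 or at most -2, so actives lie on both sides; inactive = the rest.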 Only a selection was taken, and actives are over-represented in it overall.
# Assay: Components of the Cytosolic LPS Sensing Pathway: Gene Identification via Genome-wide siRNA Screen;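 note: robust z of the log signal after scaling to non-targeting control siRNA wells of the plate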
# Details: RAW264.7 macrophages, IL-1a HTRF, actives lie on both sides, screened at 100 nM (by protocol), cells primed 5 h with Pam3CSK4 first
# Method in brief: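 RAW264.7; siRNA 100 nM final, RNAiMAX, 48h 37 degrees C; Pam3CSK4 5 h; LipidA + TransIT-TKO 24 h; IL-1a HTRF; CellTiter-Glo viability; robust z vs negative-control median.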
row,Sequence,z-score
1,GGGAGAUAUCUUCUCAGUATT against Psmb11,1.5 (inactive)
2,CCCUCAGAUCUUUCAGUCUTT against Btbd16,-1.01 (inactive)
3,GGUCCAUUACGUGCGCUUATT against Cage1,-0.00235 (inactive)
4,GGAGGACAACAAGUACUGCTT against Smap1,-1.08 (inactive)
5,GGAUCAAUUCUAGAAUCAGTT against Runx3,0.586 (inactive)
6,GGCAGAACUACUUUUAUAGTT against Cldn17,0.436 (inactive)
7,GGGCCAAUAAAGAGGACAGTT against Aanat,2.38 (active)
8,GGACUACCUGUGUAUGCUCTT against Dcaf12l1,1.3 (inactive)
9,GGAAACUGGUGCUACAUUATT against Usp10,0.747 (inactive)
10,GGACAAGGCAACACAUACCTT against Csnk1a1,2.58 (active)
11,CGCAUUUCGAAUAAAGACATT against Mettl22,-0.546 (inactive)
12,GGAUGUUUGGACCAAUCACTT against Iba57,-0.962 (inactive)
13,GGGAAGUCUACAUAAAUCCTT against Gpr176,-0.544 (inactive)
14,GGAGCAUCUCAAACCUUCATT against Lancl3,-3.8 (active)
15,CCAUAUAUGAUAGGAAACUTT against Pon2,-0.288 (inactive)
16,GGAAGUUAGCUCCUAAAUATT against Pirt,-0.383 (inactive)
17,GGGCCAAGGAAGAACUUCATT against Clec12a,-0.655 (inactive)
18,GGUCUAUCUGAAGAACAGUTT against Xpo5,1.02 (inactive)
19,GGAAGGUGCUAAAAAUAUATT against Pdhx,0.23 (inactive)
20,GCAACAAUGUGGUUCCUAUTT against Rab11a,0.616 (inactive)
21,GGAAGUGACCUGUCUGAAGTT against Gramd1a,0.641 (inactive)
22,CCCUGUAUAUAUUUGCUGATT against Clca3a2,2.78 (active)
23,GGCUAAGAAUGAGACUGGUTT against Abcg4,-0.0869 (inactive)
24,CCAGAAGUGAUCGCCUCUUTT against Zfp300,1.16 (inactive)
25,GGUGUUGAAAUAAUUUCUCTT against Phospho2,-0.285 (inactive)
26,GGAGAGAUGUUUAUGAAUATT against Slc6a14,-0.429 (inactive)
27,GGCUUCCUUCAGUGAGAAUTT against 1810065E05Rik,-2.02 (active)
28,GGCAAGGAAUCAAUGUCUCTT against Fscn2,-0.229 (inactive)
29,GGAGCGAUUUGCUGGUGUGTT against Rps16,1.19 (inactive)
30,CGGUAAUCAUUGCUGUUCUTT against H2-K1,1.05 (inactive)
